# Compounds with a hit are over-represented: about 6.8% of the library has one in this group of screens.
# PINK1 expr mod: modulators of PINK1 expression; hit rate 0.2% among 410,000; PINK1 immunofluorescence, high-content cytometry, 24 h; Potency, µM (top dose mostly 76.6 µM), for inactives: at the highest dose activation (PINK1 increase), usual class: activators; active = well fitted activation curve with a large enough effect; inconclusive = small, poorly fitted or top-dose-only effect; cell line not stated here; also: % of control where 0% means no effect; nearly all actives have a fitted effect of over 65% in size
#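 Stable cell line treated 24 h with compounds at 5 concentrations (CCCP controls), then fixed and immunostained for PINK1 plus nuclear and cell stains; PINK1 immunofluorescence quantified by laser-scanning microplate cytometry.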
# TSG101-PTAP inh: blocks PTAP/TSG101 interaction to inhibit HIV-1 budding; Potency, µM (doses to about 115 µM), without a hit: at the top dose activity change, negative = inhibition, hits mostly inhibitors; AID 493005; Fluorescence polarization, FITC-PTAP peptide / Tsg101 binding; 340,000 tested, under 10 active; active = well fitted inhibition curve with a large enough effect in the main read-out, with a control signal flat, not every such curve was filed as active; inconclusive = small, poorly fitted or top-dose-only effect, or effect the other way, or a change in a side signal; inactive = no such curve, though single readings can be large or run the other way; also: % of control where 0% means no effect
# Target sequence (Q99816 whole entry, looked up): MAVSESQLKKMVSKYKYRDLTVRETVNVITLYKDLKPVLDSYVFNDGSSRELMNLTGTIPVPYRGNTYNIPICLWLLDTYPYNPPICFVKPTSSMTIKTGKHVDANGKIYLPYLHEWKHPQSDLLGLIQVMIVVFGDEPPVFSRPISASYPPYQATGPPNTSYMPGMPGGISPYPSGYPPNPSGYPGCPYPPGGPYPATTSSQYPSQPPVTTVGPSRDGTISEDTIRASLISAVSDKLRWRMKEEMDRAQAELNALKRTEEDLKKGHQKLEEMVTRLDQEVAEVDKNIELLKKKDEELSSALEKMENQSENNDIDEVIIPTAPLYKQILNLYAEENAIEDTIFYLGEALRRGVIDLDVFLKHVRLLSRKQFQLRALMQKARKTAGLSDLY
#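 Tsg101 binding domain (10 uM final) was mixed with compound and a FITC-labeled PTAP peptide (50 nM final) in HEPES pH 7.5 buffer with NaCl, Tween 20, EDTA and TCEP; fluorescence polarization was read after 20 min at r.t.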
# KB-3-1 cytotox: kills parental KB-3-1 adenocarcinoma cells; KB-3-1 viability, CellTiter-Glo ATP luminescence, 72 h; Potency, µM (highest dose often 46.1 µM), hits mostly cytotoxic; hit rate 1.4% among 400,000; also: % is scaled to controls: 0 for no effect and ±100 for the full control effect; nearly all actives have a fitted effect of over 60% in size
#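 Viability of parental KB-3-1 cells, measured by CellTiter-Glo luminescence, followed a 72 h incubation at 37 °C with pinned compounds in phenol-red-free DMEM containing 10% FBS.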
# SW480 rereplic: induces DNA re-replication in SW480 colon adenocarcinoma cells; SW480 DNA re-replication, Hoechst DNA content imaging, 48 h; Potency, µM (top dose mostly 46.1 µM), for inactives: at the highest dose re-replication activation, usual class: activators; hit rate 1.8% among 340,000; AID 624297; also: % of control where 0% means no effect; nearly all actives have a fitted effect of over 55% in size
#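 Treated cells incubate 48 hr (37 C, 5% CO2), are stained 40 min with Hoechst, and nuclear fluorescence is enumerated; a rise in nuclei with high DNA signal marks re-replication.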
# MCF10A rereplic: DNA re-replication induction in MCF 10a cells; hit rate 2.9% among 350,000; Potency, µM (highest dose often 46.1 µM), without a hit: at the highest dose activity, positive = re-replication, actives largely listed as activators; MCF 10A DNA re-replication, Hoechst nuclear intensity, 48 h; AID 624296; also: % of control where 0% means no effect; nearly all actives have a fitted effect of over 50% in size
# KB-V1 MDR tox: kills drug-selected multidrug resistant KB-V1 cells | KB-V1 MDR cells viability, CellTiter-Glo, 72 h | Potency, µM (titrated, usually from 46.1 µM), actives largely listed as cytotoxic | hit rate 3.4% among 400,000 | AID 1347076; also: % is scaled to controls: 0 for no effect and ±100 for the full control effect; nearly all actives have a fitted effect of over 60% in size
#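 Cells of the MDR subline KB-V1 are plated, dosed with compound at multiple concentrations, and incubated 72 h at 37 degrees C; CellTiter-Glo is then added and luminescence read after 10 min.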
# * hit, by the source's call; i = inactive; ? = inconclusive; · = no result given; [ ] = remark or other dose. Unless noted, calls follow the shape of the dose curve; as a rule, active = well fitted curve in the direction sought with a large enough effect; inconclusive = small, poorly fitted or top-dose-only effect, or another doubt; inactive = no such curve, though single readings can be large; an effect the other way counts as inactive or inconclusive. Potency is read from the fitted curve at half-maximal effect.
SMILES,PINK1 expr mod,TSG101-PTAP inh,KB-3-1 cytotox,SW480 rereplic,MCF10A rereplic,KB-V1 MDR tox
CCOC(=O)C(CCc1ccccc1)NC1CCc2ccccc2N(CC(=O)O)C1=O (stereo not drawn),·,·,·,27µM*,30µM*,·
Cc1ccc(NC(=O)C2CCCN(S(=O)(=O)c3cccc4cccnc34)C2)c(Br)c1 (stereo not drawn),1%,·,i,·,·,i
COc1ccc2nc(-c3ccc(N)cc3)[nH]c2c1,-1%,-5%,i,-5%[9.22 µM],-8%,i
COc1ccc(-c2nc3ccc(C4=C(C)CC(=O)NN4)cc3[nH]2)cc1,·,·,·,19µM*,?,·
CCOC(=O)c1cccc(NC(=O)CN2CCN(c3ccc(OC)cc3)CC2)c1,0%,-4%,i,0%,-4%,21µM*
Cc1[nH]n(-c2ccccc2)c(=O)c1C=Nc1ccc2[nH]c(=O)[nH]c2c1,35µM*,-2%,i,-3%,2%,i
COc1ccc(C(=O)Oc2cc(N)n(S(=O)(=O)c3ccc(C)cc3)n2)cc1,7%,-1%,i,-11%,0%,i
Nc1nc2ncc(-c3ccsc3)c(N)n2n1,0%,-3%,i,3.7µM*,8%,i
CCc1ccc(NC(=O)/C(C#N)=C/c2cc3ccc(C)cc3nc2N2CCOCC2)cc1,?,?,i,-3%,8.2µM*,i
Fc1ccc(CSc2ncnc3c2ncn3C2CCCCO2)cc1 (stereo not drawn),5%,-2%,i,0%,11%,21µM*
O=C1CCCc2nc(N3CCN(Cc4ccccc4)CC3)ncc21,23%[38.3 µM],-5%,i,-2%,11%,21µM*
CCCCCCSc1cc(-c2nc3ccc(Cl)cn3c2NC2CCCCC2)ccc1OC,6%,7%,i,2%,-5%,i
COc1cccc(C2=CC(c3cccc(OC)c3OC)n3nnnc3N2)c1 (stereo not drawn),4%,-2%,i,1%[9.22 µM],8.9µM*,?
CCOC(=O)C1C(=O)CC(C)(O)C(C(=O)OCC)C1c1ccccc1 (stereo not drawn),0%,-2%,i,-2%,-1%,i
COc1ccc(N2C(=O)CSC23C(=O)N(Cc2ccccc2F)c2ccccc23)cc1Cl (stereo not drawn),0%,·,?,·,·,18µM*
Nc1c(C(=O)N/N=C/c2cccnc2)oc2nc(-c3ccccc3)cc(-c3ccco3)c12,?,?,i,?,18µM*,i
CCOC(=O)C1=C(C)NC(=O)NC1c1cn(-c2ccccc2)nc1-c1cccs1 (stereo not drawn),0%[38.3 µM],-10%,i,0%,?,21µM*
Cc1cccc(C)c1NC(=O)CN1C(=O)S/C(=C\c2cccn2C)C1=O,14%[38.3 µM],-4%,i,2%,0%,i
Cc1cc(C)cc(C(=O)NCCn2cc(C(=O)N3CCSCC3)nn2)c1,-1%,·,·,·,·,·
CCOc1ccc(/C=C/C(O)=C2/C(=O)N(C)C3(C)CC2c2ccccc2O3)cc1OC (stereo not drawn),-1%,-2%,23µM*,13µM*,?,?
COc1cccc(C(=O)NCC2Cc3cccc(-c4nc(C)cnc4C)c3O2)c1OC (stereo not drawn),1%,·,·,·,·,·
CCOC(=O)N1CCN(Cc2nc3c(c(=O)n(C)c(=O)n3C)n2CCCc2ccccc2)CC1,-5%,-6%,?,9%,-1%,9.2µM*
Cc1cccc(NC(=O)c2cc([N+](=O)[O-])ccc2N2CCOCC2)c1C,0%,·,i,·,·,i
COc1ccc(OC)c(Nc2ncnc3sccc23)c1,3%,-4%,i,?,8%,i
CCc1cnc2c(c1SC(C(C)=O)C(=O)N(C)C)c(=O)n(C)c(=O)n2C (stereo not drawn),1%,·,i,·,·,i
SMILES,PINK1 expr mod,TSG101-PTAP inh,KB-3-1 cytotox,SW480 rereplic,MCF10A rereplic,KB-V1 MDR tox
COc1ccc(CC(=O)Nc2ccc(OC)c(NC(=O)c3ccco3)c2)cc1,0%,0%,i,-1%,-2%,i
O=C(c1ccc(CN2CCc3ccccc3C2)cc1)N1CCN(c2ccc(F)cc2)CC1,4%,-3%,?,-10%,7.3µM*,?
Cc1ccc(NC(=O)CSc2n[nH]c(-c3ccc(F)cc3)n2)cc1F,0%,·,·,·,·,·
CC(C)CCCCCCc1ccc(O)cc1,·,·,·,10%,30µM*,·
CCOc1ccc(-c2cc(C(=O)N/N=C/c3cccnc3)c3ccccc3n2)cc1,?,-4%,8.2µM*,7.3µM*,2.9µM*,?
CCN(CC(=O)Nc1cc(S(=O)(=O)N2CCCCC2)ccc1C)Cc1ccccc1,2%,-3%,?,-2%,21µM*,?
CCc1ccc(CNC(=O)c2ccc3c(c2)N=C(C)c2cc(C)ccc2S3)cc1,5%,·,?,·,·,i
O=C(CSc1nnc(-c2ccccn2)n1Cc1ccco1)c1ccc(Cl)cc1,-3%,-6%,i,5%,2%,9.2µM*
CC(C)N1CC(O)=C(c2nc3ccccc3c(=O)[nH]2)C1=N,1%,-3%,?,-3%,2%,i
CC(CS(=O)(=O)c1ccc2c(c1)NC(=O)CS2)C(=O)NCc1ccccc1Cl (stereo not drawn),-1%,-1%,i,1%,-1%,i
COC(=O)C1CCN(S(=O)(=O)c2cc3c4c(c2)C(C)C(=O)N4CCC3)CC1 (stereo not drawn),1%,·,i,·,·,i
Cc1ccc(S(=O)(=O)N2CCCN(C)c3nc4ccccc4nc32)cc1,0%,-5%,i,?,23µM*,16µM*
CC1CCCN(C2=NC(=O)/C(=C/c3cn(-c4ccccc4)nc3-c3cccc(S(=O)(=O)N(C)C)c3)S2)C1 (stereo not drawn),1%,-6%,i,0%,?,i
CC(C)C(=O)N1CCN(c2ccc(NC(=O)COc3ccccc3[N+](=O)[O-])cc2)CC1,-1%,-4%,?,5%,21µM*,18µM*
CCN1CCN(c2ccc(S(=O)(=O)N3CCCCC3)cc2NC(=O)/C=C/c2cc(OC)ccc2OC)CC1,0%,0%,i,149%,21µM*,?
Oc1ccc(CCNc2ncnc3ccc(Cl)cc23)cc1,1%,2%,i,-62%,8.2µM*,?
COc1ccc(-c2c(-c3ccc(OC)nc3)c3ccccc3n2C)cc1,11%,0%,i,?,5.2µM*,i
C=CCn1c(SCc2nc3cc(C(=O)OC)ccc3c(=O)[nH]2)nc2sc(CC)cc2c1=O,-1%,-1%,i,7%,8%,5.2µM*
O=C(Nc1cc(Cl)ccc1Cl)c1cc(S(=O)(=O)N2CCCc3ccccc32)ccc1F,0%,·,i,·,·,i
N#C/C(=C\c1cc([N+](=O)[O-])ccc1Cl)C(N)=O,6%,-3%,i,8.2µM*,21µM*,i
